Each structure is given as a SMILES string. Where a structure was tested more than once in an assay, its records may differ in their call. The source made the active and inactive calls. How the source made its calls: active means hit-call score of the fitted dose curve at least 0.9, where 1 is the maximum; inactive means score below 0.9.

Read-out in this assay: Interleukin-8 (IL8), CXCL8 (gene 3576)
As to the kind of experiment: BSK_hDFCGF_IL8: BioMAP Diversity Plus: hDFCGF Assay for Interleukin-8 (IL8) Biomarker Activity (AID 2283058). As to conditions: primary human foreskin fibroblasts; actives raise or lower the signal. As to the method:
BSK_hDFCGF is a cell-based, multiplexed-readout assay that uses foreskin fibroblast, a human skin primary cell, with measurements taken at 24 hours after chemical dosing in a 96-well plate.BSK_hDFCGF_IL8 is an assay component measured in the BSK_hDFCGF assay. It measures IL-8 antibody related to regulation of gene expression using ELISA technology.Data from the assay component BSK_hDFCGF_IL8 was analyzed into 1 assay endpoint. This assay endpoint, BSK_hDFCGF_IL8, was analyzed with bidirectional fitting relative to DMSO as the negative control and baseline of activity. Using a type of binding reporter, gain or loss-of-signal activity can be used to understand changes in the signaling as they relate to the gene CXCL8. Furthermore, this assay endpoint can be referred to as a primary readout, because this assay has produced multiple assay endpoints where this one serves a signaling function. To generalize the intended target to other relatable targets, this assay endpoint is annotated to the cytokine intended target family, where the subfamily is interleukins.
The levels of cell surface (or secreted, indicated by the prefix "s") biomarker endpoints were measured by ELISA. Overt cytotoxicity to cells in confluent adherent cultures (all systems other than the BT system) was assessed by measuring total protein levels using sulforhodamine B (SRB) staining in parallel cultures at the time of biomarker measurements, indicated as SRB endpoints. For proliferation assays for adherent cell types, individual cell types are cultured at sub-confluence and relative cell numbers quantified by SRB staining at time points optimized for each system (48 h: 3C and CASM3C systems; 72 h: BT and HDF3CGF systems; 96 h: SAg system). SRB was performed by staining cells with 0.1% SRB after fixation with 10% TCA and reading wells at 560 nm.Viability and proliferation of PBMC (T cells) was quantified by Alamar Blue reduction for the SAg and BT systems. For PBMC viability (referred to as PBMC Cytotoxicity within the assay endpoint names), cells were plated (75,000/well in a 96-well plate) and then chemical samples added for 1 h before addition of activators, SEB and TSST-1 (20 ng/mL final concentration each). Cells were incubated for 90 h. Then, Alamar Blue (20 uL/well) (Invitrogen, Cat DAL1100) was added for 6 h, and the plates were read with a fluorescence microplate reader at 546/580 nm (excitation/emission). For PBMC proliferation, cells were plated and activated as above but incubated for only 16 h prior to addition of Alamar Blue. Plates were read after 6 h.
`COC(=O)c1ccccc1S(=O)(=O)NC(=O)Nc1nc(OC(F)F)cc(OC(F)F)n1`: the outcome was inactive. For the molecule `COC(=O)c1ccccc1C(=O)O`, the outcome was inactive. On to `CCC(O)=C1C(=O)CC(C(=O)O)CC1=O` (stereo not given), for which the outcome was inactive. With `CC(C)CCCCCCc1ccc(O)cc1`, the AC50 was 11.7 µM (active). In the case of `c1ccc2[nH]c(-c3cscn3)nc2c1`, the result was inactive. Turning to `CSC(=O)c1cccc2nnsc12`, the outcome was inactive. For the molecule `CCC(C)OC(=O)N1CCCCC1CCO` (stereo not given), the result was inactive. In the case of `CCN(Cc1c(F)cccc1Cl)c1c([N+](=O)[O-])cc(C(F)(F)F)cc1[N+](=O)[O-]`, the result was inactive. `CCNc1nc(N)nc(Cl)n1`: the result was inactive.

On to `COC(=O)CSc1cc(N=c2sc(=O)n3n2CCCC3)c(F)cc1Cl`, for which the result was inactive. Turning to `COC(=O)c1ccc(CNS(C)(=O)=O)cc1S(=O)(=O)NC(=O)Nc1nc(OC)cc(OC)n1`, the outcome was inactive. For the molecule `CCCN(CCC)c1c([N+](=O)[O-])cc(C(F)(F)F)c(N)c1[N+](=O)[O-]`, the outcome was inactive. The same measure, in the same setting: the result for `O=C(c1ccccc1)C1CCCCC1` reads “inactive”; that for `CC(=O)[C@H]1CC[C@H]2[C@@H]3CCC4=CC(=O)CC[C@]4(C)[C@H]3CC[C@]12C`, “inactive”; that for `C#C[C@]1(O)CC[C@H]2[C@@H]3CCC4=CC(=O)CC[C@@H]4[C@H]3CC[C@@]21CC`, “inactive”. As to `O=C(O)C1(C(=O)Nc2ccc(Cl)cc2Cl)CC1`, the result was inactive. Regarding `N#CSCSc1nc2ccccc2s1`, the AC50 was 2.43 µM (active) and the outcome was inactive. On to `O=C(O)c1ccccc1`, for which the result was inactive. `CCOC(=O)C(C)Oc1ccc(Oc2nc3ccc(Cl)cc3o2)cc1` (stereo not given): the outcome was inactive. On to `C#CCOC(=O)[C@@H](C)Oc1ccc(Oc2ncc(Cl)cc2F)cc1`, for which the result was inactive. `CC(C)(c1ccc(O)cc1)c1ccc(O)cc1`: the result was inactive.

Turning to `CCCCOC(=O)[C@@H](C)Oc1ccc(Oc2ccc(C(F)(F)F)cn2)cc1`, the result was inactive.

Take `CCCCCCC(C)OC(=O)COc1nc(F)c(Cl)c(N)c1Cl` (stereo not given): the AC50 is 29.6 µM (active).

With `OB(O)O`, the result was inactive. With `COC(=O)c1cccc(C)c1S(=O)(=O)NC(=O)Nc1nc(OCC(F)(F)F)nc(N(C)C)n1`, the result was inactive.

On to `CCCCC(CC)COC(=O)c1ccccc1C(=O)O` (stereo not given), for which the result was inactive.

For `c1ccc(Nc2ccccc2)cc1`, the result was inactive.

For the molecule `COc1c(Cl)ccc(Cl)c1C(=O)O`, the outcome was inactive.

Regarding `CCCN(CCC)C(=O)SCC`, the outcome was inactive. Take `CC(=O)S[C@@H]1CC2=CC(=O)CC[C@]2(C)[C@H]2CC[C@@]3(C)[C@@H](CC[C@@]34CCC(=O)O4)[C@H]12`: the AC50 was 30.6 µM (active). For `CCCOC(=O)NCCCN(C)C`, the result was inactive. As for `CCCOC(=O)c1ccc(C(=O)OCCC)nc1`, the outcome was inactive. `CCCCCOC(=O)COc1cc(N2C(=O)C3=C(CCCC3)C2=O)c(F)cc1Cl`: the result was inactive.

As to `COCCO`, the result was inactive. On to `COC(=O)c1c(Cl)nn(C)c1S(=O)(=O)NC(=O)Nc1nc(OC)cc(OC)n1`, for which the outcome was inactive. For `CC(C)(C)[C@@H](O)[C@@H](Cc1ccc(Cl)cc1)n1cncn1`, the result was inactive.

On to `CCCCOCCOCCOCc1cc2c(cc1CCC)OCO2`, for which the outcome was inactive.

Turning to `CC1(C)C(C=C(Cl)Cl)C1C(=O)OCc1cccc(Oc2ccccc2)c1` (stereo not given), the result was inactive.

For the molecule `C=CCOC(Cn1ccnc1)c1ccc(Cl)cc1Cl` (stereo not given), the result was inactive.

By AC50 is commonly meant the midpoint of the concentration-response curve, whichever way the signal moves.
